Rtt109 Vps75 – blocks Candida albicans Rtt109/Vps75 acetyltransferase activity; Q5AAJ8; purified Rtt109/Vps75, ThioGlo CoA-SH fluorescence, 4 h; inhibition, % at 34.9 µM; 330,000 compounds, 0.16% hits; AID 540336;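 active = inhibition of at least 50% in every replicate; inconclusive = best replicate reaches 50% inhibition but some replicates fall short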
Target sequence (Q5AAJ8 whole entry, looked up): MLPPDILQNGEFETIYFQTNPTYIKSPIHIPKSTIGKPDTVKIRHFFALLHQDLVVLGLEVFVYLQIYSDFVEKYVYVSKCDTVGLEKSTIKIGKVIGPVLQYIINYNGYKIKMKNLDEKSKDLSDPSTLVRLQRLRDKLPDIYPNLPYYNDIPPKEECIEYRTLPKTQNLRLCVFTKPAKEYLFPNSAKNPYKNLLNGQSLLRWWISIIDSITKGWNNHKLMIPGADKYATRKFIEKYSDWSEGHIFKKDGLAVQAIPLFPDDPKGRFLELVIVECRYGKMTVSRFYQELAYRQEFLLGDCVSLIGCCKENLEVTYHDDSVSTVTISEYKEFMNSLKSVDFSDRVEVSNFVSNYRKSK
DENV2 CPE – inhibitors of DENV2 cytopathic effect. DENV2-infected cells, cytopathic effect rescue, plate reader. CPE inhibition, % at 9.99 µM. 350,000 compounds, 1.7% hits; in the data active = CPE inhibition above about 20%, passing the limit was not always enough; inconclusive = no clear call, values can overlap the other calls; tested in BHK-21 cells;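 note: 0% = median of neutral control wells and 100% = median of positive control wells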
PglD DTNB – blocks C. jejuni PglD acetyltransferase activity; purified PglD enzyme, DTNB colorimetric CoA detection; inhibition, % at 12.5 µM; 360,000 compounds, 0.098% hits; in the data active = inhibition above about 16%, passing the limit was not always enough; inconclusive = no clear call, values can overlap the other calls
N-glyco inh – N-linked glycosylation inhibition; reporter increase, % at 12.5 µM; D54 ERlucT glycosylation luciferase reporter, 24 h; percent of 100 nM tunicamycin response; 360,000 compounds, 0.23% hits; AID 588692;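 active = mean luciferase reporter signal, scaled so untreated is 0 and the glycosylation-blocking control 100, at or above a set limit in every replicate; inconclusive = mean reaches the limit but not every replicate does; inactive = mean below the limit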;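 note: luciferase carries N-glycosylation sites so blocking glycosylation raises the light; 0% = median of neutral control wells and 100% = median of 100 nM tunicamycin wells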
* = called active by the depositor; ? = inconclusive; . = not tested or not shown; ! = not confirmed by another sample. This excerpt belongs to a sample that is enriched for hits.

SMILES | Rtt109 Vps75 | DENV2 CPE | PglD DTNB | N-glyco inh
CCCC(=O)c1cc(F)c(N2CCN(CCC#N)CC2)cc1C | . | . | -2 | 0
CN(C)S(=O)(=O)c1ccc(N2CCCC2)c(C(=O)Nc2ccccc2)c1 | -4 | 6 | 3 | 46*
Cc1ccc(-c2nn3c(C)nnc3c3ccccc23)cc1S(=O)(=O)N(C)CCO | -2 | . | -5 | 27*
Cc1cccc(N(C(=O)Cn2nnc3ccccc32)C(C(=O)NC(C)(C)C)c2ccsc2)c1 (centres undefined) | 2 | 24* | -8 | -3
C[C@H](CO)N1C[C@H](C)[C@H](CN(C)CC2CCCCC2)Oc2ccc(NS(=O)(=O)c3ccc(Cl)cc3)cc2CC1=O | . | 0 | -2 | .
Cc1cc(C)c2c(=O)n(CC(=O)Nc3ccc(Br)c(C)c3)sc2n1 | 6 | 3 | . | 1
O=C(Nc1ccc(F)cc1)N1CCCCN2[C@@H](CO)[C@H](c3ccc(-c4ccncc4)cc3)[C@@H]2C1 | . | 30* | -5 | .
C[C@H]1CCCCO[C@H](CN(C)Cc2ccncc2)[C@@H](C)CN([C@@H](C)CO)C(=O)c2cc(NS(=O)(=O)c3ccc(F)cc3)ccc2O1 | . | -2 | -1 | .
C[C@H]1CN([C@@H](C)CO)C(=O)c2cc(-c3cccc(C#N)c3)cnc2O[C@@H]1CN(C)Cc1ccc(F)cc1 | . | 9 | -1 | .
CCC(=O)N1CC2(CN(Cc3ccc(OC)cc3)C2)c2c(n(C)c3cc(OC)ccc23)[C@H]1CO | . | -11 | . | .
C[C@H]1CN([C@@H](C)CO)S(=O)(=O)c2ccc(Br)cc2O[C@@H]1CN(C)S(=O)(=O)c1ccccc1F | . | 36*! | -1 | 2
O=C(CNc1cccc(S(=O)(=O)N2CCCC2)c1)Nc1cccc(Br)c1 | 15 | ? | 2 | 4
O=C(Nc1ccc(Oc2c(F)c(F)c(F)c(F)c2F)cc1)OC1CCN2Cc3ccccc3N=C12 (centres undefined) | 6 | . | -1 | 29*
C[C@@H]1CCCCO[C@H](CN(C)S(C)(=O)=O)[C@@H](C)CN([C@@H](C)CO)C(=O)c2cc(NC(=O)Cc3ccccc3)ccc2O1 | . | -2 | 3 | .
COc1ccc2c(c1)[C@H]1[C@H](CO2)[C@H](c2ccccc2)[C@]2(C)C(=O)Nc3ccc(Cl)cc3C(=O)N12 | 2 | 33* | -3 | 40*
COc1cccc(-c2ccc([C@H]3[C@H](CO)N4C(=O)CN(C(=O)C5CC5)C[C@@H]34)cc2)c1 | . | 29* | . | .
C[C@@H]1CCCCO[C@@H](CN(C)C(=O)Nc2ccccc2)[C@H](C)CN([C@H](C)CO)C(=O)c2cc(NC(=O)Nc3ccc(F)cc3)ccc2O1 | . | -5 | 4 | .
Cc1ccc(CNC(=O)c2cc(-c3ccccc3)n(Cc3cc(C)no3)n2)cc1 | -2 | 5 | 3 | -2
C[C@H]1CN([C@@H](C)CO)C(=O)Cc2cc(NC(=O)Nc3cccc4ccccc34)ccc2O[C@H]1CN(C)C(=O)Nc1ccc(C(F)(F)F)cc1 | . | -5 | 1 | .
Cc1cccc(C)c1NC(=S)NC(C)CCc1ccccc1 (centres undefined) | 22 | 47* | -1 | -4
CC(C)NC(=O)N1[C@@H]2c3cccc(=O)n3C[C@@H]2[C@@H](CO)[C@@H]1C(=O)N1CCC(Cc2ccccc2)CC1 | . | 8 | 2 | .
C[C@@H]1CN([C@@H](C)CO)S(=O)(=O)c2ccc(C#CCN(C)C)cc2O[C@H]1CN(C)C(=O)C1CCC1 | . | 12 | -2 | .
COc1cccc(C(=O)c2c(-c3ccccc3)ncc3cc(OC)c(OC)cc23)c1 | -16 | 27* | 1 | -2
O=C(Nc1ccc2c(c1)OCCO2)c1cccc(C(=O)Nc2ccc3c(c2)OCCO3)c1 | 4 | 26* | 2 | -4
O=C(Nc1ccccc1)N1CCCCN2[C@H](C1)[C@@H](c1ccc(-c3ccccc3)cc1)[C@@H]2CO | . | -7 | 2 | .
SMILES | Rtt109 Vps75 | DENV2 CPE | PglD DTNB | N-glyco inh
O=C(C[C@@H]1CC[C@H](NC(=O)CCN2CCCCC2)[C@@H](CO)O1)Nc1ccc(-c2ccccc2)cc1 | . | -5 | 3 | .
C[C@H](CO)N1C[C@H](C)[C@@H](CN(C)C(=O)c2cccnc2)Oc2ncc(-c3ccc(C#N)cc3)cc2C1=O | . | 12 | 0 | .
C[C@H]1[C@H](c2ccccc2)C[C@@H](C(=O)O)C1(C)C | 1 | 40* | 2 | 1
Cc1ccccc1S(=O)(=O)N1CC[C@@H]2[C@H]1c1cc(-c3ccccc3F)ccc1N[C@@H]2CO | . | -13 | 6 | .
Cn1c(=O)c2[nH]c(CCCCc3nc4ccccc4[nH]3)nc2n(C)c1=O | 1 | 47* | . | 4
COC(=O)[C@@H]1[C@@H](CO)[C@@H]2Cn3c(ccc(-c4ccccc4F)c3=O)[C@@H]2N1C(=O)CC1CC1 | . | 7 | 0 | .
COC(=O)C[C@H]1C=C[C@H](NS(=O)(=O)c2ccc(OC)cc2)[C@@H](CO)O1 | . | 0 | 0 | .
Cc1noc(C)c1NC(=O)N[C@H]1CC[C@H](CCNC(=O)C2CCCC2)O[C@@H]1CO | . | 20* | 1 | .
CN(C)C(=O)C[C@@H]1CC[C@H]2[C@@H](COC[C@H](O)CN2CC2CCOCC2)O1 | . | -8 | 4 | .
CS(=O)(=O)N1[C@H](CO)[C@@H](c2ccc(C#CC3CC3)cc2)[C@@H]1C#N | . | 26* | -1 | .
N#C[C@@H]1[C@@H](c2ccccc2-c2ccc(F)cc2)[C@H](CO)N1c1ncc(-c2ccccc2)s1 | . | 76* | . | .
O=C1NC[C@H](CCCCN2CCN(CCc3ccccc3)C(=O)C2=O)N(CCc2ccc(O)cc2)C1=O | . | -1 | . | .
C[C@@H]1CCCCO[C@H](CN(C)C)[C@@H](C)CN([C@H](C)CO)C(=O)c2cc(NC(=O)c3ccccc3)ccc2O1 | . | -8 | -1 | .
Cn1cnc(S(=O)(=O)N2CCCCN3[C@H](C2)[C@@H](c2ccc(-c4ccccc4)cc2)[C@@H]3CO)c1 | . | 6 | 1 | .
C[C@H]1CN([C@@H](C)CO)C(=O)c2cc(NC(=O)Cc3cn(C)c4ccccc34)ccc2O[C@@H]1CN(C)C(=O)Nc1ccccc1 | . | -10 | 2 | .
N#Cc1cc(Br)ccc1N=C1CCCN1c1ccccc1 | -4 | 24* | 1 | 5
O=C1C(=Cc2ccccn2)CCc2ccccc21 | . | 38* | 0 | 7
Cc1noc(C)c1COc1ccc(C(=O)NNC(=O)c2ccccc2F)cc1 | 2 | . | -2 | 27*
N#Cc1ccc(-c2ccc(C3[C@H]4CNC[C@@H]3N4C(=O)NC3CCCCC3)cc2)cc1 (some centres undefined) | . | 23* | . | .

Source: PubChem (Broad Institute)
